About 83,000 compounds went through this panel and 20% of them were active in at least one assay; those are over-represented in the sample as a whole.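 Step 1: grow cells in 96-well plates. Step 2: add test compound at a single concentration. Step 3: incubate 48 h. Step 4: record percent growth.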 Values without a mark were called inactive. Active and inactive are the calls of the source. How the source made its calls: active means growth percent below 10; inactive means the rest.

Holding throughout (assay): NCI-60 one-dose screen, 48 h (100 = growth as untreated, 0 = no growth, -100 = all killed)
Conditions in all cases: 10 µM unless noted

The subject of assay [1] is NCI-H23 lung.
The subject of assay [2] is NCI-H226 lung.
The test system of assay [3] is NCI-H322M lung.
The test system of assay [4] is HOP-62 NSCLC.
For assay [5], the system named is NCI-H460 lung.
The test system of assay [6] is HOP-92 NSCLC.
Assay [7] has as its system NCI-H522 lung.
Assay [8] concerns A549/ATCC NSCLC.
For assay [9], the system named is 786-0 renal.
The subject of assay [10] is DU-145 prostate.
The subject of assay [11] is K-562 leukemia.
Assay [12] has as its system MALME-3M melanoma.
Assay [13] concerns MDA-MB-231 breast.
Assay [14] has as its system RXF 393 renal.
Assay [15] concerns SF-268 CNS.
Assay [16] concerns SF-295 CNS.
Assay [17] concerns SF-539 CNS.
In assay [18] the test system is UACC-257 melanoma.
Assay [19] has as its system M14 melanoma.

As to `O=C(NCc1cccnc1)c1cc(-c2csc3c(=O)cc(N4CCOCC4)oc23)cc2c1OCCO2`, the growth in [1] was 50.3%; in assay [2], 49.8%; in assay [3], 40%; in [4] it was 30.9%; in assay [5], 52.5%; in assay [6] it was 19.3%. The growth in [7] was 28.4%; in [8] it was 40.2%; in assay [9], 43.5%; in [10] it was 70%; in assay [11] it was 24.8%; in assay [12], 47.9%. In addition, the growth was 21.5% in [13]; 40.6% in assay [14]; 53% in assay [15]; 30% in [16]; 10.6% in assay [17]; 47% in [18]. Besides, in assay [19], the growth is 43.4%.
Regarding `N=c1ccn2c(n1)OC1C(O)C(CO)OC12` (configuration not stated), the growth in assay [1] was 24.7%; in assay [2], 45.1%; in assay [3] it was 63.8%; in assay [4] it was 24.5%; in assay [5] it was -9.72% (active); in [6], 49.2%. For the same compound, the growth in assay [7] is 35.9%; in assay [8] it was 16.2%; in [9], 15%; in assay [10], 11.7%; in assay [11], 94.5%; in assay [12], 43.5%. Further, the growth in [13] was 91.7%; in [14], 28.7%; in assay [15] it was 40.9%; in assay [16], 36.7%; in assay [17], 25.1%; in assay [18], 54.6%. The growth in assay [19] is -25.5% (active).
For the compound `COc1cc2c(cc1OC)-c1ccc3cc4c(cc3c1N(CCCN1CCCCC1)C2)OCO4`, the growth is 70.4% in [1]; 75.8% in assay [2]; 63.6% in assay [3]; 56% in assay [4]; 29.1% in [5]; 23.2% in assay [6]. For the same compound, the growth in [7] is 41.6%; in [8], 49.5%; in assay [9] it was 40.1%; in assay [10], 51.1%; in assay [11], 16.9%; in assay [12], 76.7%. Besides, the growth in [13] was 34.4%; in assay [14], 43.8%; in assay [15], 44.8%; in assay [16], 56.9%; in [17], 61.7%; in [18], 64.3%. Also, the growth in assay [19] was 54%.
Turning to `COc1ccc(/C=C2\C=C(c3ccccc3)N(CCc3ccccc3)C2=O)cc1OC`, the growth is 68.4% in assay [1]; 29.7% in assay [2]; 8.42% (active) in [3]; -30% (active) in assay [4]; 20.5% in [5]; -4.05% (active) in assay [6]. Also, the growth was 42.5% in [7]; 32.9% in assay [8]; 8.93% (active) in assay [9]; 69% in assay [10]; 47.6% in assay [11]; 39.3% in assay [12]. In addition, the growth was 29.6% in assay [13]; -3.29% (active) in assay [14]; 55.2% in assay [15]; 26.8% in assay [16]; 42.1% in assay [17]; 69.3% in assay [18]. The growth in [19] is 51.5%.
As for `O=C(Nc1ccccn1)[C@H](O)[C@@H](O)C(=O)N1CCOCC1`, the growth in assay [1] was 106%; in assay [2] it was 95.3%; in assay [3], 115%; in assay [4], 104%; in assay [5], 105%; in assay [6] it was 106%. Besides, the growth is 102% in assay [7]; 99.6% in assay [8]; 107% in assay [9]; 106% in [10]; 115% in assay [11]; 114% in assay [12]. The growth in assay [13] is 100%; in [14] it was 119%; in [15], 106%; in assay [16], 109%; in assay [17], 107%; in assay [18], 101%. Further, the growth in assay [19] was 103%.
`C[C@H]1[C@H](C)CC[C@]2(C(=O)N3CCN(C)CC3)CC[C@]3(C)C(=CC[C@@H]4[C@@]5(C)C/C(=C/c6cccnc6)C(=O)C(C)(C)[C@@H]5CC[C@]43C)[C@H]12`: the growth was -51.2% (active) in assay [1]; -57.2% (active) in [2]; -52.8% (active) in [3]; -95.9% (active) in [4]; -65.1% (active) in assay [5]; -81.7% (active) in [6]. For the same compound, the growth in assay [7] was -79.3% (active); in assay [8] it was -73.7% (active); in [9], -85% (active); in assay [10], -81.5% (active); in [11], -46.3% (active); in [12] it was -87.3% (active). The growth in assay [13] was -80.1% (active); in assay [14], -94.4% (active); in assay [15], -80.3% (active); in assay [16] it was -84.6% (active); in [17], -84.6% (active); in assay [18] it was -65.3% (active). Further, the growth in [19] was -81.8% (active).
On to `CS(=O)(=O)c1ccc(-c2[nH]c3ccc(F)cc3c2/C=N/O)cc1`, for which the growth in assay [1] was 94.3%; in assay [2], 92.8%; in [3] it was 90.1%; in assay [4], 80.7%; in [5], 105%; in assay [6] it was 87.6%. Also, the growth was 82% in assay [7]; 82% in [8]; 95.8% in [9]; 97.2% in [10]; 89.4% in assay [11]; 105% in assay [12]. The growth in [13] is 89.2%; in [14] it was 104%; in assay [15] it was 93%; in [16], 100%; in assay [17] it was 88.8%; in [18], 86.7%. For the same compound, the growth in [19] was 96.6%.
`CC(=[N-])N1CCC[C@@H](Nc2c3ccccc3nc3ccccc23)C1.[Cl][Pt].[NH-]CCC[NH-]`: the growth in [1] was -2.65% (active); in assay [2], -4.62% (active); in assay [3] it was 44.9%; in assay [4] it was 51.9%; in assay [5] it was 0.597% (active); in assay [6], 28.7%. Also, the growth in assay [7] was -18.5% (active); in assay [8] it was 7.75% (active); in assay [9] it was 53.5%; in [10], 5.94% (active); in assay [11] it was 19.2%; in assay [12], 20.7%. Also, the growth in assay [13] was 46.9%; in [14], -24.3% (active); in [15], 62.3%; in assay [16], 56.8%; in assay [17], 36.9%; in assay [18] it was 66.9%. In addition, the growth in assay [19] is 65.3%.
